Values joined by “and” are separate entries in the source; they are usually repeats but may differ in a detail not shown here. Identical values can stand only once. Records with an inconclusive call do not appear. Active and inactive are the calls of the source. Unless noted, the call rests on the fitted dose curve; in most records, active means well fitted curve in the direction sought with a large enough effect; inconclusive means small, poorly fitted or top-dose-only effect, or another doubt; inactive means no such curve, though single readings can be large; an effect the other way counts as inactive or inconclusive.
Columns and labels:
[1] = qHTS to identify inhibitors of the type 1 interferon - major histocompatibility complex class I in skeletal muscle: primary screen against the NCATS Pharmaceutical Collection (AID 1347407);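 further: luminescence of HiBiT knocked into endogenous HLA-B as interferon-induced MHC class I level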
Method in brief: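 Immortalized human myoblasts (C25cl48) with HiBiT knocked into endogenous HLA-B*08:01 were stimulated with 4 ng/ml IFN-beta and treated with compounds (8-point, 1:5, top 46 uM final) for 24 h at 37 C; HiBiT lytic luminescence read.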

[2] = molecular target: Protein phosphatase 1D (Homo sapiens) (UniProt O15297); experiment: RapidFire Mass Spectrometry qHTS Assay for Modulators of WT P53-Induced Phosphatase 1 (WIP1) (AID 1347424);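 further: amount of dephosphorylated VEPPL-S-QETFS peptide product formed by WIP1; series mostly up to about 63 µM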
Protein phosphatase 1D (Homo sapiens), sequence (O15297 whole entry, looked up): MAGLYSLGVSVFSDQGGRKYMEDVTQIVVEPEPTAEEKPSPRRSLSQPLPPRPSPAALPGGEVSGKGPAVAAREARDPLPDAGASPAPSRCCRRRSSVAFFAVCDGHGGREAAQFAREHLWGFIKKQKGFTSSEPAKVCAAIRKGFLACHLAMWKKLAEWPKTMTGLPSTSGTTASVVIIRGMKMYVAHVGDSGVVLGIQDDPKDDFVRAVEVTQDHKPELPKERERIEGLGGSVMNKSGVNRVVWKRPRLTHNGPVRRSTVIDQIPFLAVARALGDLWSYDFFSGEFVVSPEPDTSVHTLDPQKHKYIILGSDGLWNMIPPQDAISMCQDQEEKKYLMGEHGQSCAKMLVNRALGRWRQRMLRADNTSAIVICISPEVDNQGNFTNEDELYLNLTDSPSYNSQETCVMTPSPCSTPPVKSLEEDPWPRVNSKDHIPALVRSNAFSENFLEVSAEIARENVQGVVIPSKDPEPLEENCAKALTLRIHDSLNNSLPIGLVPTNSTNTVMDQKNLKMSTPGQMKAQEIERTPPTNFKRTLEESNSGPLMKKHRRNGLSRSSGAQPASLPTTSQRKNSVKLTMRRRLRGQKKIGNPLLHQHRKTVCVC
Method in brief: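 WIP1 (10 nM final) was preincubated 1 h at room temperature with compounds in Tris-HCl pH 7.5, 30 mM MgCl2, TCEP, EGTA, BSA; 2 uM VEPPL-pS-QETFS phosphopeptide was added for 5 min, quenched with formic acid, and dephosphorylated product quantified by RapidFire MS.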

[3] = molecular target: Protein phosphatase 1D (Homo sapiens) (UniProt O15297); experiment: Rhodamine-PBP qHTS Assay for Modulators of WT P53-Induced Phosphatase 1 (WIP1) (AID 1347425)
Method in brief: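 WIP1 (5 nM final) was preincubated with compound for 1 hour at room temperature. It then dephosphorylated 10 uM VEPPL-pS-QETFS peptide in Tris-HCl pH 7.5 with 30 mM MgCl2. Released Pi was detected by 10 uM Rh-PBP fluorescence (ex 525/em 598 nm) read at 1-min intervals for 11 min, as delta f1 - f0.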

[4] = Primary qHTS for small molecule stabilizers of the endoplasmic reticulum resident proteome: Secreted ER Calcium Modulated Protein (SERCaMP) assay (AID 1508630)
Method in brief: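 GLuc-SERCaMP-expressing SH-SY5Y cells, pretreated 16 h with compound, are challenged with thapsigargin to empty ER calcium stores; after 4 h, coelenterazine is added directly to the medium and luminescence is imaged.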

[5] = A High-Content qHTS Against Drug Library for the Identification of Small Molecules that Inhibit DYT1 Early Onset Primary Dystonia-Associated Cell Pathology (AID 1645839; calls by dose curve; further: potency means the concentration at half of the fitted maximal effect)
Method in brief: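 Readout: %pathology, the punctate EGFP-TorsinA distribution from imaging, as the primary channel and cell count as the toxicity counterscreen. HEK293 Flp-In cells expressing delE TorsinA were induced with tetracycline and treated with compound for 48 h.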

[6] = molecular target: Cytochrome P450 2D6 (Homo sapiens) (UniProt P10635); experiment: Cytochrome P450 family 2 subfamily D member 6 (CYP2D6) small molecule antagonists: luciferase biochemical (cell-free) qHTS assay (AID 1645840; active means well fitted curve in the direction sought with a large enough effect in the repeat runs; an effect the other way counts as inactive or inconclusive; further: nearly all actives have a fitted effect of over 55% in size; further: potency means the concentration at half of the fitted maximal effect)
Cytochrome P450 2D6 (Homo sapiens), sequence (P10635 whole entry, looked up): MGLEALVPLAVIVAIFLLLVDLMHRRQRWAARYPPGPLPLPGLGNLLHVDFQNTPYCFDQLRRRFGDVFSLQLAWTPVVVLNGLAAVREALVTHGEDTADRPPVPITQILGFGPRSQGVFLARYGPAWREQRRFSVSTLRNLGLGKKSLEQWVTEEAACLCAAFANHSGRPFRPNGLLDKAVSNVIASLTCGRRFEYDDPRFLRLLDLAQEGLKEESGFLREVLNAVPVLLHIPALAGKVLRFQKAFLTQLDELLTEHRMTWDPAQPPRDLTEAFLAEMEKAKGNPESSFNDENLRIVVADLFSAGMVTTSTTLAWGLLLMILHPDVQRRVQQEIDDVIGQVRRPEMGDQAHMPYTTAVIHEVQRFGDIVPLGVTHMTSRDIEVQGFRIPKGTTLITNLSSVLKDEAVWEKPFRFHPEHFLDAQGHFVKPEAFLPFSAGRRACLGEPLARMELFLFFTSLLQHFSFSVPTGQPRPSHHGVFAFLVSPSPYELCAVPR
Method in brief: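 P450-Glo luminescent screen: recombinant CYP2D6 enzyme–proluciferin substrate mix preincubated with compound 10 min at room temperature, then NADPH regeneration added for 1 h at room temperature. Detection reagent added for 20 min; luciferin light read as relative luminescence units.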

[7] = molecular target: Cytochrome P450 2C9 (Homo sapiens) (UniProt P11712); experiment: Cytochrome P450 family 2 subfamily C member 9 (CYP2C9) small molecule antagonists: luciferase biochemical (cell-free) qHTS assay (AID 1645842; active means well fitted curve in the direction sought with a large enough effect in the repeat runs; an effect the other way counts as inactive or inconclusive; further: nearly all actives have a fitted effect of over 55% in size; further: potency means the concentration at half of the fitted maximal effect)
Cytochrome P450 2C9 (Homo sapiens), sequence (P11712 whole entry, looked up): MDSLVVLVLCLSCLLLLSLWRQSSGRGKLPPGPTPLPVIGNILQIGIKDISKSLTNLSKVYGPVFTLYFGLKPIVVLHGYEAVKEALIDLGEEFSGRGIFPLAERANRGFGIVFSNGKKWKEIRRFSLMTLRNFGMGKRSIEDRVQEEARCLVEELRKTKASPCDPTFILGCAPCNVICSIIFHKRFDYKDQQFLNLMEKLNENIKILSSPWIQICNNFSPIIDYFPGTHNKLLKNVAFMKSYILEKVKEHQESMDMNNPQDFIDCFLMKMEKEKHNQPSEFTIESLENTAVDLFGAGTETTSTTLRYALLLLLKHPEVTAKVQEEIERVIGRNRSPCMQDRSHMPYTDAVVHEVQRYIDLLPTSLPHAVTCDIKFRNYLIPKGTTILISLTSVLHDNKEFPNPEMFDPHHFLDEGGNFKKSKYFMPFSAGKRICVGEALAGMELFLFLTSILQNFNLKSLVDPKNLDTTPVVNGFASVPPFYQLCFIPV
Method in brief: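 Luminescence, after 20 min with luciferin detection reagent, reflected CYP2C9 turnover during a 1 h NADPH-driven reaction at 37C. Enzyme-substrate mix contained 0.4% bovine serum albumin and was preincubated with compound 10 min at room temperature.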

[8] = molecular target: Calcium and integrin-binding protein 1 (Homo sapiens) (UniProt Q99828); experiment: Primary qHTS for Identification of Calcium Integrin Binding Protein 1 (CIB1) Competitor (AID 1508620);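 further: GST tagged CIB1 binding a fluorescein labelled alphaIIb integrin peptide tracer; top concentration of the series differs between compounds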
Calcium and integrin-binding protein 1 (Homo sapiens), sequence (Q99828 whole entry, looked up): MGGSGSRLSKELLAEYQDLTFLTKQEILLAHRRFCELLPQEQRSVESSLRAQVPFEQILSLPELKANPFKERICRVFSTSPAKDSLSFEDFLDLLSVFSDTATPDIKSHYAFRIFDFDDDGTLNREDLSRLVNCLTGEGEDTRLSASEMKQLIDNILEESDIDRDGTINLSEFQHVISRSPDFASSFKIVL
Method in brief: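 Fluorescence polarization competition: CIB1-GST (1 uM final) preincubated with compound 15 min at room temperature, then FITC-labeled alphaIIb peptide (100 nM final) added for another 15 min. Polarization read at Ex 480/Em 540.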

[9] = Primary qHTS for inhibitors of La Crosse Virus (LACV) - induced cell death in SH-SY5Y cells (AID 1508616);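 further: top concentration of the series differs between compounds; higher means more rescue of cells from virus-induced death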
Method in brief: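 Luminescent ATP readout (ATPLite 1step, 5 min room temperature) measured rescue from LACV-induced death after 6 days of infection at 0.01 MOI; normalized to infected DMSO wells and uninfected DMSO wells.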

[10] = Confirmatory qHTS for small molecule stabilizers of the endoplasmic reticulum resident proteome: Secreted ER Calcium Modulated Protein (SERCaMP) assay (AID 1508628); further: potency means the concentration at half of the fitted maximal effect; nearly all actives have a fitted effect of over 40% in size
Method in brief: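 We seeded SH-SY5Y-GLuc-SERCaMP cells, added compounds (three concentrations in the primary run, eleven up to 76.6 uM in confirmation), incubated 16 h, depleted ER calcium with thapsigargin, and read luciferase 4 h later.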

Measured: Potency

O=C(O)c1ccc[n+]([O-])c1
not listed: [8] | [9] | [10]
inactive: all other assays above

CCN(CC)CCc1nc(-c2ccccc2)no1
not listed: [9] | [10]
inactive: all other assays above

C[N+](C)(C)CC[N+]1(C)Cc2c(Cl)c(Cl)c(Cl)c(Cl)c2C1
active: [6] 1.95 µM
not listed: [9] | [10]
inactive: all other assays above

CC(=O)NS(=O)(=O)c1ccc(N)cc1
not listed: [2] | [7] | [10]
inactive: all other assays above

CC(=O)Oc1cccc(C)c1
inactive: [1] | [2] | [3] | [5] | [6] | [7]

CCCCCCCC(=O)OCC(O)CO (centres undefined)
inactive: [1] | [2] | [3] | [8] | [5] | [6]

CN1CCCN=C1COC(=O)C(O)(c1ccccc1)C1CCCCC1 (centres undefined)
active: [6] 1.23 µM
not listed: [9] | [10]
inactive: all other assays above

CN[C@@H]1[C@@H](O)[C@@H](O[C@@H]2[C@H](O)[C@H](O[C@H]3OC(CN)=CC[C@H]3N)[C@@H](N)C[C@H]2N)OCC1(C)O (some centres undefined)
inactive: [1] | [2] | [3] | [8] | [5]

NS(=O)(=O)c1cc(-c2nn[nH]n2)c(NCc2cccs2)cc1Cl
inactive: [1] | [2] | [4] | [5] | [6]
active: [7] 10.7 µM and 19.5 µM

Nc1ncnc(Nc2ccccc2)n1
not listed: [2] | [10]
inactive: all other assays above

NNC(=O)CP(=O)(c1ccccc1)c1ccccc1
active: [7] 15.5 µM
not listed: [4] | [9] | [10]
inactive: all other assays above

CN1CC(=O)NC1=N
not listed: [4] | [9] | [10]
inactive: all other assays above

O=c1[nH]c(=O)c2ccccc2o1
not listed: [2] | [10]
inactive: all other assays above

O[C@@H]1CO[C@H]2[C@@H]1OC[C@@H]2O
not listed: [2] | [10]
inactive: all other assays above

CC[C@H](C)[C@H](N)C(=O)O
not listed: [2] | [10]
inactive: all other assays above

O=C(O)C(S)C(S)C(=O)O (centres undefined)
not listed: [4] | [9] | [10]
inactive: all other assays above

FC(F)(F)C(Cl)Br (centres undefined)
not listed: [9] | [10]
inactive: all other assays above

O=C(Cn1ccnc1[N+](=O)[O-])NCc1ccccc1
not listed: [2] | [10]
inactive: all other assays above

CCCCC1(COC(=O)CCC(=O)O)C(=O)N(c2ccccc2)N(c2ccccc2)C1=O
inactive: [2] | [3] | [9] | [8] | [4] | [5]

CC(C)CCOC(=O)c1ccc(N(C)C)cc1
active: [7] 6.92 µM
not listed: [2] | [4] | [10]
inactive: all other assays above

c1ccc2[nH]ccc2c1
not listed: [1] | [4] | [10]
inactive: all other assays above

O=C(O)CCC(=O)O
inactive: [1] | [3] | [9] | [5] | [6] | [7]

C=CCOc1ccccc1OCC(O)CNC(C)C (centres undefined)
active: [6] 13.8 µM
inactive: [1] | [3] | [9] | [5] | [7]

O=C(O)[C@@H]1[C@H]2C[C@H]3c4[nH]c5ccccc5c4CCN3C[C@@H]2CC[C@@H]1O
active: [6] 0.977 µM
not listed: [2] | [8] | [10]
inactive: all other assays above

CC1(c2ccccc2)OC(C(=O)O)=CC1=O (centres undefined)
not listed: [2] | [8] | [10]
inactive: all other assays above

CC(=O)Nc1ccc(OCCOCCOc2ccc(NC(C)=O)cc2)cc1
active: [7] 3.47 µM
inactive: [1] | [3] | [8] | [4] | [6]

CC1(C)[C@@H](OC(=O)CCC(=O)O)CC[C@]2(C)[C@H]3C(=O)C=C4[C@@H]5C[C@@](C)(C(=O)O)CC[C@]5(C)CC[C@@]4(C)[C@]3(C)CC[C@@H]12
inactive: [1] | [9] | [5] | [6] | [7]

CC1CC(OC(=O)c2ccccc2O)CC(C)(C)C1 (centres undefined)
inactive: [1] | [3] | [8] | [4] | [5] | [7]

Cc1cc(NC(=O)C2=C(O)c3ccccc3S(=O)(=O)N2C)no1
not listed: [1] | [2] | [10]
inactive: all other assays above

CC(=O)Oc1cccc(O)c1
inactive: [1] | [3] | [8] | [5] | [6] | [7]

C/C=C1\[C@H]2C=C(C)C[C@]1(N)c1ccc(=O)[nH]c1C2
inactive: [1] | [3] | [9] | [5] | [6] | [7]

OC(CCN1CCCC1)(c1ccccc1)C1CCCCC1 (centres undefined)
inactive: [1] | [3] | [9] | [5]
active: [10] 3.98 µM

Cn1c(=O)c2c(ncn2CCO)n(C)c1=O
not listed: [2] | [4] | [10]
inactive: all other assays above

CC[N+](CC)(CC(=O)Nc1c(C)cccc1C)Cc1ccccc1
not listed: [2] | [8] | [10]
inactive: all other assays above

Cc1c(C)c2c(c(C)c1OC(=O)c1cccnc1)CC[C@@](C)(CCC[C@H](C)CCC[C@H](C)CCCC(C)C)O2
not listed: [2] | [9] | [10]
inactive: all other assays above

CC1CCN(CCCC(=O)c2ccc(F)cc2)CC1
active: [6] 0.195 µM
not listed: [2] | [9] | [10]
inactive: all other assays above

COc1ccccc1Oc1c(NS(=O)(=O)c2ccc(C(C)(C)C)cc2)nc(-c2ncccn2)nc1OCCO
inactive: [1] | [3] | [9] | [8] | [6]

O=C(O)Cn1c(C(=O)Nc2nc(-c3ccccc3Cl)cs2)cc2ccccc21
inactive: [1] | [8] | [7]

Cc1cc(=O)[nH]c(=S)[nH]1
not listed: [2] | [4] | [10]
inactive: all other assays above

O=C1C(c2[nH]c3ccccc3c2O)=Nc2ccccc21
not listed: [2] | [4] | [10]
inactive: all other assays above

Cc1ncc(CO)c(CN)c1O
not listed: [2] | [4] | [10]
inactive: all other assays above

CCc1nnc(NS(=O)(=O)c2ccc(N)cc2)s1
inactive: [1] | [3] | [9] | [8] | [5] | [6]

COc1cc(O)cc(O)c1
inactive: [1] | [3] | [8] | [5] | [6] | [7]

CCCCCCCCCCCCCCCCC(C(=O)O)C(O)(CC(=O)O)C(=O)O (centres undefined)
inactive: [1] | [3] | [9] | [8] | [7]
active: [5] 7.94 µM

CCN(CC)S(=O)(=O)c1ccc(C(=O)O)cc1
inactive: [1] | [3] | [9] | [4] | [5] | [6]

CC(C)(C)NCC(O)COc1cccc2c1CCC(=O)N2 (centres undefined)
not listed: [2] | [8] | [10]
inactive: all other assays above

CCCCOC(=O)c1ccc(N)cc1
inactive: [2] | [3] | [9] | [8]

CCOC(=O)[C@H](CCc1ccccc1)N[C@@H](C)C(=O)N1Cc2cc(OC)c(OC)cc2C[C@H]1C(=O)O
active: [7] 12.3 µM
not listed: [2] | [8] | [10]
inactive: all other assays above

Cc1cc(C)nc(NS(=O)(=O)c2ccc(N)cc2)n1
inactive: [1] | [3] | [4] | [5] | [6] | [7]

NCc1ccc(S(N)(=O)=O)cc1
inactive: [1] | [3] | [4] | [5] | [6]

O=C1c2cccc(O)c2C(=O)c2c(O)cccc21
not listed: [2] | [8] | [10]
inactive: all other assays above

COC(=O)c1ccccc1C(=O)c1ccc(OCCN2CCCCC2)cc1
active: [6] 11 µM
inactive: [1] | [3] | [9] | [5] | [7]

CC(=O)N[C@H]1[C@H]([C@H](O)[C@H](O)CO)OC(C(=O)O)=C[C@@H]1N=C(N)N
not listed: [2] | [4] | [10]
inactive: all other assays above

O=C1c2ccccc2C(=O)C1c1ccc(Br)cc1
active: [7] 2.19 µM
inactive: [1] | [9] | [8] | [5] | [6]

CCCCCCCCCCC(CO)CCCCCCCC (centres undefined)
not listed: [2] | [4] | [10]
inactive: all other assays above

COc1ccc(NS(=O)(=O)c2ccc(N)cc2)nn1
inactive: [1] | [3] | [9] | [5]

NS(=O)(=O)c1cc(C2(O)NC(=O)c3ccccc32)ccc1Cl (centres undefined)
inactive: [1] | [3] | [9] | [5] | [7]

— PubChem BioAssay (NCATS)
